Among the data in PubChem BioAssay (NCI) are growth inhibition values, retold here.

About 79,000 compounds went through this panel and 15% of them were active in at least one assay; those are over-represented in the sample as a whole. Unmarked numbers belong to inactive results. The source made the active and inactive calls. Cut-off read from the data, not from the text of the source: active = growth inhibition above about 70%; inactive = the rest.

The nature of this assay: NCI Yeast Anticancer Drug Screen. Data for the mlh1 rad18 strain (AID 175). The settings on record: S. cerevisiae mlh1 rad18 strain growth inhibition; at 50.0 µM; active compounds read high. An outline of the steps:
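Read-out is yeast growth inhibition, calculated against vehicle-only controls. The compound was applied to a strain engineered with DNA damage repair alterations.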
For `COC(=O)c1ccc(Cl)c(Cl)c1`, the growth inhibition is -0.65%. The result for `Cc1cc(Br)c2ccccc2c1N` reads 90.2% (active). Consider `C=C1N(S(=O)(=O)c2ccc(C)cc2)C(=O)OCC12CCCC2`, for which the growth inhibition is 3.5%. In the case of `CCCCCCCCN=C(N)c1ccc(C(=O)OCC2CCCCC2)cc1`, the growth inhibition was 99.7% (active). Consider `Nc1ccc2ccc3cccc4ccc1c2c34`, for which the growth inhibition is 88.9% (active).

Regarding `C=C(Br)CN(CC(=C)Br)C(C)=O`, the growth inhibition is -53.9%. The result for `[Ce+3].[Cl-].[O-]/N=C(\c1ccccc1)c1ccccn1.[O-]/N=C(\c1ccccc1)c1ccccn1.[O-]/N=C(\c1ccccc1)c1ccccn1` reads 86.2% (active). For `O=CCCCc1cc2c(cc1Br)CCC2`, the growth inhibition was 50.4%. The result for `C1=C(CC2=C[P+](c3ccccc3)(c3ccccc3)C=C(c3ccccc3)O2)OC(c2ccccc2)=C[P+]1(c1ccccc1)c1ccccc1` reads 90.8% (active); that for `CC/C=C(\C)CC(C)O` (configuration not stated), 54.9%.

As for `CCC(c1ccc(Cl)cc1)C(C#N)c1ccc(Cl)cc1` (configuration not stated), the growth inhibition is 76.4% (active). On to `CN1/C(=C/C=C/C(I)=C/C=C/C2=[N+](C)c3ccccc3C2(C)C)C(C)(C)c2ccccc21`, for which the growth inhibition is 84.7% (active).

In the case of `Nc1ccc(N)c2c1C(=O)c1ccccc1C2=O`, the growth inhibition was 50.6%. The result for `CN1C=COC1N=C1CCCCC1` (configuration not stated) reads -32.1%; that for `Clc1ccc(Cc2nc3ccccc3s2)c(Cl)c1`, 92.5% (active); that for `O=CC1(c2ccc(Cl)cc2)NC(=O)NC1=O` (configuration not stated), 3.35%. With `O=C(CSc1nnc(-c2ccc(N=Cc3ccc(Cl)cc3)cc2)o1)Nc1ccc(Cl)cc1Cl`, the growth inhibition is 97.9% (active). The result for `O=C(Oc1ccccc1)C1CCCCC1C(=O)Oc1ccccc1` (configuration not stated) reads 31.8%; that for `O=C(O)Cc1ccc2c(c1O)C(=O)c1ccccc1C2=O`, 74.1% (active); that for `O=[N+]([O-])c1cccc(F)c1O`, 78.3% (active).

Take `CCc1nc2c(O)ccc(O)c2nc1C`: the growth inhibition was 90.3% (active). The result for `COC(=O)N/N=C(/CC1(O)C(=O)Nc2ccccc21)c1ccc(Cl)cc1Cl` (configuration not stated) reads 97.8% (active).
